Laboratory results as given in PubChem BioAssay.
Calls of active or inactive are those of the source. Unless noted, how the calls were made is not given here.

Assays:
[1] = resazurin metabolic signal in HepG2 cells – cell-based, resazurin fluorescence, 24 h, PK04 Diversity Set, profiling panel (AID 1172); settings: HepG2 viability, higher = more signal; further: test concentration not given here
[2] = budding yeast growth changes without added modifier – OD600, strain BY4716, 24 h, basal condition, primary screen (AID 1173); settings: S. cerevisiae BY4716 growth, OD600, 24 h; higher = more signal, called active from +8 up or from −8 down
[3] = viability profiling in MM1S myeloma cells – cell-based, resazurin fluorescence, basal, 24 h, PK04 Diversity Set, profiling panel (AID 1174); settings: higher = more signal, called active from +8 up or from −8 down;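 further: MM1S multiple myeloma cell line; test concentration not given here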
[4] = biological target: Dihydroorotate dehydrogenase (quinone), mitochondrial (Plasmodium falciparum (isolate 3D7)) (UniProt Q08210); assay: inhibition of P. falciparum DHODH – biochemical, C-terminal His tag, absorbance 600 nm, primary screen (AID 1175); settings: PfDHODH enzyme, DCIP absorbance 600 nm; higher = more signal, called active from +8 up or from −8 down;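 further: recombinant parasite enzyme with a five histidine tag at its C terminus; test concentration not given here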
[5] = inhibition of PAO1 biofilm formation – strain PAO1, LB-PBS medium, absorbance 600 nm, primary screen (AID 1176); further: test concentration not given here; settings: P. aeruginosa PAO1 growth/biofilm, A600, 12 h; higher = more signal
[6] = growth modulation of vineyard yeast isolate – strain RM11-1a, OD600, basal, 24 h, primary screen (AID 1177);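 further: cultures grown under basal conditions with no added stressor; test concentration not given here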; settings: S. cerevisiae RM11-1a growth, OD600, 24 h; higher = more signal, called active from +8 up or from −8 down
[7] = growth of efflux-deficient E. coli DRC39 – strain DRC39, OD650, 24 h, E. coli filamentation inducers, primary screen (AID 1178);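 further: growth measured as culture turbidity by optical density at 650 nm; test concentration not given here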; settings: E. coli DRC39 acrAB, higher = more signal, called active from +8 up or from −8 down
[8] = growth of efflux-deficient E. coli DRC39 – strain DRC39, OD650, 48 h, E. coli filamentation inducers, primary screen (AID 1179);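 further: screen aims at cell division blockers that make cells filament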; settings: E. coli DRC39 delta-acrAB growth, higher = more signal, called active from +8 up or from −8 down
[9] = viability profiling in RPMI8226 myeloma cells – cell-based, resazurin fluorescence, basal, 24 h, PK04 Diversity Set, profiling panel (AID 1180); settings: higher = more signal;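 further: RPMI8826 multiple myeloma cell line at 5000 cells per well; test concentration not given here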
[10] = biological target: E3 ubiquitin-protein ligase XIAP (Homo sapiens) (UniProt P98170); assay: small molecules binding XIAP protein – biophysical, small-molecule microarray, fluorescence 635 nm, primary screen (AID 1181); settings: higher = more signal;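 further: score merges 667 nm emission and signal to noise over triplicate slides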
Sequence of E3 ubiquitin-protein ligase XIAP (Homo sapiens) (P98170 whole entry, looked up): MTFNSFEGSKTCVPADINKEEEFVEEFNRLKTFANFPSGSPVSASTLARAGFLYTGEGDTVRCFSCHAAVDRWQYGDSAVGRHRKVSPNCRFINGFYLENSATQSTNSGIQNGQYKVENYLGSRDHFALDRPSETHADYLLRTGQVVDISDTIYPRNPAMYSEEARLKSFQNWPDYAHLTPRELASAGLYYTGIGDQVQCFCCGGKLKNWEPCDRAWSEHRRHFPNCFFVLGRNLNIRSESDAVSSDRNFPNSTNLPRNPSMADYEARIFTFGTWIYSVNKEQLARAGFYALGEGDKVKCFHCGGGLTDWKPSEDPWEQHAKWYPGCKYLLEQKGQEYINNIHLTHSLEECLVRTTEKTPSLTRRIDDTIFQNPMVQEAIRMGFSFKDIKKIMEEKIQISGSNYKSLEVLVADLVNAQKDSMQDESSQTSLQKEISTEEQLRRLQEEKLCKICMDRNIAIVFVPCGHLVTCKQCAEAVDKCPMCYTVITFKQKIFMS

Sequence of Dihydroorotate dehydrogenase (quinone), mitochondrial (Plasmodium falciparum (isolate 3D7)) (Q08210 whole entry, looked up): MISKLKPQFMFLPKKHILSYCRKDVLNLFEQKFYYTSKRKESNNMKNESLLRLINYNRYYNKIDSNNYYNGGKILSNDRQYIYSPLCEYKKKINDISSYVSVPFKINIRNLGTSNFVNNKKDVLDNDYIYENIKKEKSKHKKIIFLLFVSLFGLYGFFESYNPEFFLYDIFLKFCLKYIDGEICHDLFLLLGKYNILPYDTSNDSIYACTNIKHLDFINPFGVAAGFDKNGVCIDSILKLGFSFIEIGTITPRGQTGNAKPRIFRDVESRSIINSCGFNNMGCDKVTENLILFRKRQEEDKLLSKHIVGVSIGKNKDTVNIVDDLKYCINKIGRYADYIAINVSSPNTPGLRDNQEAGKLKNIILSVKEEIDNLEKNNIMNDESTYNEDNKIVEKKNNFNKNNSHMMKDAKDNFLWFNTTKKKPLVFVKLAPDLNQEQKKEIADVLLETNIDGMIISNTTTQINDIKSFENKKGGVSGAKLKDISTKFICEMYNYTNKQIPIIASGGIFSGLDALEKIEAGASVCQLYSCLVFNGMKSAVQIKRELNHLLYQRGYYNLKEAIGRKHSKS

SMILES	z-score [1]	z-score [2]	z-score [3]	composite z-score [4]	z-score [5]	z-score [6]	z-score [7]	z-score [8]	z-score [9]	composite z-score [10]
Cc1cccc([C@H]2C[C@H]3C(Br)=C[C@@]2(CO)C(=O)[C@]32CO2)c1	0.888	-5.63 (inactive)	-0.398 (inactive)	-0.287 (inactive)	0.343 (inactive)	-0.169 (inactive)	0.258 (inactive)	0.294 (inactive)	0.214	0.273
O=C/C=C/c1ccc(-c2ccccc2)cc1	-0.0736	-18.6 (active)	-1.08 (inactive)	-2.53 (inactive)	-0.944 (inactive)	-21.6 (active)	1.29 (inactive)	0.917 (inactive)	-5.15	0.0097
C=CCOC(=O)[C@H]1[C@@H]2C(=O)O[C@@H](c3ccccc3)[C@@H](c3ccccc3)N2[C@@H](c2ccc(OCCOC(=O)[C@H]3C[C@H]4C(=O)NCC(=O)N4[C@H]3c3ccc(O)cc3)cc2)[C@]12C(=O)Nc1ccccc12	-0.0886	1.1 (inactive)	1.02 (inactive)	0.814 (inactive)	0.916 (inactive)	2.99 (inactive)	0.504 (inactive)	-0.0754 (inactive)	1.72	-0.202
COC(=O)[C@@]1(Cc2ccc(F)cc2)[C@H]2c3cc(C(=O)N(C)C)n(Cc4ccsc4Br)c3C[C@H]2CN1C(=O)c1ccccc1	-1.05	1.08 (inactive)	-1.36 (inactive)	-0.713 (inactive)	1 (inactive)	0.47 (inactive)	-1.52 (inactive)	-0.85 (inactive)	-2.7	0.447
COc1cccc(C)c1NC(=O)O[C@H]1[C@H](OC(=O)Nc2ccccc2)[C@@H](OC(=O)Nc2ccccc2)[C@@H](OC)O[C@@H]1CO	-2	0.748 (inactive)	-3.79 (inactive)	-0.0526 (inactive)	1.28 (inactive)	2.78 (inactive)	0.655 (inactive)	-0.667 (inactive)	-2.85	0.06
O=C1O[C@H](c2ccccc2)[C@H](c2ccccc2)N2[C@H]1[C@@H](C(=O)Nc1nc3ccccc3s1)[C@]1(C(=O)Nc3ccccc31)[C@H]2c1ccccc1OCCO	0.551	0.448 (inactive)	-1.93 (inactive)	0.386 (inactive)	2.76 (inactive)	2.72 (inactive)	-0.0179 (inactive)	-0.145 (inactive)	-3.31	-0.128
CC(=O)NCCCC[C@@H]1NC(=O)[C@H]2C[C@@H](C(=O)O)[C@@H](c3cccc(OCCO)c3)N2C1=O	-0.7	-0.757 (inactive)	0.441 (inactive)	-0.969 (inactive)	0.118 (inactive)	-0.587 (inactive)	-0.33 (inactive)	0.0133 (inactive)	-0.0778	-0.138
COc1cc2c(cc1O)C(C)N(Cc1sc3ccccc3c1Cl)CC2 (stereo not given)	0.311	-0.961 (inactive)	0.0446 (inactive)	-2.64 (inactive)	0.668 (inactive)	-0.123 (inactive)	1.14 (inactive)	0.717 (inactive)	-0.0875	-0.148
COC(=O)C(CC#Cc1ccc2c(c1)[C@]1(C(=O)N2)[C@H](c2ccccc2OCCO)N2[C@H](c3ccccc3)[C@H](c3ccccc3)OC(=O)[C@H]2[C@@H]1C(=O)N1CCN(c2ncccn2)CC1)C(=O)OC	-0.0452	2.09 (inactive)	-0.935 (inactive)	-16.6 (active)	2.29 (inactive)	3.65 (inactive)	0.236 (inactive)	-0.11 (inactive)	-4.73	0.306
COc1ccc(CCNC(=O)[C@@H]2c3ccccc3C(=O)N(Cc3cc(F)cc(C(F)(F)F)c3)[C@H]2c2ccc(CO)cc2)cc1	-0.162	-0.314 (inactive)	0.821 (inactive)	-0.179 (inactive)	-0.121 (inactive)	-0.209 (inactive)	0.746 (inactive)	0.387 (inactive)	1.16	-0.0835
COCCOC(=O)N1C(=O)[C@@]2(c3cc(C#CCC(C(=O)OC)C(=O)OC)ccc31)[C@H](c1ccc(O)cc1)N1[C@H](c3ccccc3)[C@H](c3ccccc3)OC(=O)[C@H]1[C@@H]2C(=O)N1CCc2cc(OC)c(OC)cc2C1	-0.347	-0.672 (inactive)	0.222 (inactive)	-0.118 (inactive)	0.008 (inactive)	0.494 (inactive)	0.109 (inactive)	0.588 (inactive)	-0.92	-0.0233
Cc1ccc(S[C@]2(C(=O)NC3CC3)CC(=O)N(C3Cc4ccccc4C3)[C@@H]2c2ccc(CO)cc2I)cc1	-0.386	-4.29 (inactive)	-2.54 (inactive)	0.282 (inactive)	0.0493 (inactive)	0.283 (inactive)	0.112 (inactive)	-0.266 (inactive)	-1.24	-0.174
CN1C2C=C(c3ccc(CO)cc3)C(C3C(=O)N(C(N)=O)C(=O)C32)C1C1CC1 (stereo not given)	-0.41	1.31 (inactive)	-0.611 (inactive)	0.437 (inactive)	0.354 (inactive)	0.718 (inactive)	0.0605 (inactive)	0.213 (inactive)	-0.641	-0.0745
C=CCNC(=O)[C@H]1[C@@H]2C(=O)O[C@@H](c3ccccc3)[C@@H](c3ccccc3)N2[C@@H](c2ccc(O)cc2)[C@]12C(=O)Nc1ccc(C#CCC(C(=O)OC)C(=O)OC)cc12	-0.111	0.24 (inactive)	0.0789 (inactive)	-7.4 (inactive)	0.293 (inactive)	0.249 (inactive)	-0.254 (inactive)	-0.0535 (inactive)	-3.01	0.256
CCOC(=O)C1=CCC(c2ccncc2)N(S(=O)(=O)c2ccc(C)cc2)C1 (stereo not given)	-0.226	-0.867 (inactive)	-1.14 (inactive)	-1.2 (inactive)	-0.433 (inactive)	-0.364 (inactive)	-0.0978 (inactive)	0.737 (inactive)	-1.25	-0.197
N#Cc1ccc(NN2C(C(O)c3ccc(B(O)O)cc3)C=CC3CN(c4ccccc4)C(=O)C32)cc1 (stereo not given)	-0.595	-15.4 (active)	-1.25 (inactive)	-0.883 (inactive)	0.475 (inactive)	1.56 (inactive)	0.898 (inactive)	0.934 (inactive)	-0.662	-0.0917
C=C(C(=O)CC[C@@H](OC(=O)c1ccccc1-c1ccccc1C(=O)O)c1ccc(CO)o1)C(C)C	-0.31	-0.317 (inactive)	0.114 (inactive)	-2.18 (inactive)	1.63 (inactive)	0.0083 (inactive)	0.159 (inactive)	-0.171 (inactive)	0.16	-0.282
C=CCNC(=O)[C@@H]1[C@H]2C(=O)O[C@H](c3ccccc3)[C@H](c3ccccc3)N2[C@H](c2ccc(O)cc2)[C@@]12C(=O)N(C(=O)OCCOC)c1ccc(C#CCC(C(=O)OC)C(=O)OC)cc12	0.475	-0.17 (inactive)	0.716 (inactive)	-2.5 (inactive)	0.089 (inactive)	1.88 (inactive)	1.09 (inactive)	0.666 (inactive)	-1.73	0.0859
COc1ccc(C(=O)Nc2cccc(CN3C(=O)[C@]4(O[C@H](CC(=O)N(CCO)Cc5ccccc5)[C@@H]([Si](C)(C)c5ccc(OC)cc5)[C@@H]4C)c4ccccc43)c2)cc1	-0.754	0.404 (inactive)	-1.87 (inactive)	-1.92 (inactive)	0.769 (inactive)	3.54 (inactive)	1.46 (inactive)	0.852 (inactive)	-1.52	1.38
C=C(C(=O)CC[C@@H](OC(=O)c1ccccc1-c1ccccc1C(=O)O)c1ccc(OCCO)cc1)C(C)C	-0.304	-1.3 (inactive)	0.089 (inactive)	-1.29 (inactive)	0.85 (inactive)	-0.718 (inactive)	-0.166 (inactive)	-0.135 (inactive)	0.488	-0.101
CCCCCN1CC=CC23O[C@@H]4/C=C\CCCOC(=O)C4[C@H]2C(=O)N(CCO)[C@@H]3C1=O (stereo not given in full)	-0.192	-1.2 (inactive)	1.22 (inactive)	-0.195 (inactive)	0.938 (inactive)	-0.843 (inactive)	0.859 (inactive)	0.188 (inactive)	0.936	-0.0918
CN1C(=O)C2C=CC(C(O)c3ccc([N+](=O)[O-])cc3)N(Nc3ccccc3)C2C1=O (stereo not given)	-1.83	-1.21 (inactive)	-1.03 (inactive)	0.003 (inactive)	1.1 (inactive)	0.114 (inactive)	-0.987 (inactive)	-1.16 (inactive)	-1.44	-0.0476
CCN1C(=O)C2CC(=O)C3C(CN(S(=O)(=O)c4ccc(C)cc4)C3c3ccc(C)cc3)C2C1=O (stereo not given)	-0.733	0.728 (inactive)	-0.631 (inactive)	0.551 (inactive)	-0.144 (inactive)	0.5 (inactive)	-0.772 (inactive)	0.346 (inactive)	-0.627	-0.148
COc1ccc(C#Cc2ccc3c(c2)[C@]2(C(=O)N3)[C@H](c3ccccc3OCCO)N3[C@H](c4ccccc4)[C@H](c4ccccc4)OC(=O)[C@H]3[C@@H]2C(=O)NC[C@H](O)c2ccccc2)cc1	0.328	2.05 (inactive)	-2.59 (inactive)	-17.2 (active)	1.08 (inactive)	2.25 (inactive)	0.158 (inactive)	-0.438 (inactive)	-3.95	0.0655
[N-]=[N+]=NCc1ccccc1[C@H]1OC(c2ccc(OCCCO)cc2)=N[C@@]1(CCS(=O)(=O)c1ccccc1)C(=O)O	0.086	-1.04 (inactive)	-0.389 (inactive)	-1.14 (inactive)	-0.0304 (inactive)	-0.81 (inactive)	-0.589 (inactive)	-0.336 (inactive)	0.0678	0.273
